In the library only some 19% were active in any assay of this set; here they are far more common.
TDP1 cell CPT = DT40-hTDP1 cell growth loss with CPT. chicken DT40 Tdp1-/-;hTDP1 cells + 20 nM CPT, ATP luminescence, 48 h. Potency, µM (top dose mostly 46.2 µM), hits mostly inhibitors. actives 12% (n = 420,000). AID 686979; note: nearly all actives have a fitted effect of over 55% in size
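Chicken DT40 Tdp1-/- cells complemented with human TDP1, 400 cells/well, exposed to compounds plus 20 nM camptothecin for at least 48 h at 37 C; viability read as ATP content by CellTiter-Glo luminescence.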
HT1080 IDH1KD tx = HT-1080 IDH1 knockdown cell toxicity (counter line) | HT-1080 IDH1 knockdown viability, ATP luminescence, 48 h | Potency, µM (doses to about 46.1 µM), hits mostly cytotoxic | actives 2% (n = 360,000)
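% activity derives from luminescence (CellTiter-Glo), normalised to DMSO and no-cell wells. HT-1080-IDH1KD cells, 750/well, had 48 h compound exposure at 37 °C.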
IL-1B inflam inh = inhibitors of inflammasome signaling (IL-1 beta secretion) | THP-1 LPS/ATP IL-1B secretion, AlphaLISA, 16 h; hits give low values | AID 743279 | activity change, % at 57.5 µM | actives 4.7% (n = 360,000); in the data active = activity change below about -50%; inconclusive = mostly about -30% to -49%
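Secreted IL-1B measured by AlphaLISA bead assay after 16 h compound exposure of THP-1 cells; compounds (final up to 57.5 uM) added 1 h before LPS (250 ng/mL) and ATP (1.25 mM) stimulation; lower signal means less secretion.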
TDP1 cell noCPT = qHTS for Inhibitors of human tyrosyl-DNA phosphodiesterase 1 (TDP1): qHTS in cells in absence of CPT. Potency, µM (doses to about 46.2 µM), most hits filed as inhibitors. DT40 Tdp1-/- hTDP1 cells, no CPT, ATP luminescence, 48 h. AID 686978, 2013. actives 15% (n = 420,000); note: nearly all actives have a fitted effect of over 55% in size
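Growth of hTDP1-complemented DT40 Tdp1-knockout cells is measured by ATP luminescence after at least 48 hr compound exposure at 37 °C, with DMSO substituting for the 20 nM CPT used in the parallel screen.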
HT1080NT lethal = kills 2HG-producing HT-1080-NT fibrosarcoma cells | actives 1.6% (n = 360,000) | Potency, µM (series often up to 46.1 µM), actives largely listed as cytotoxic | HT-1080-NT fibrosarcoma viability, CellTiter-Glo ATP luminescence, 48 h;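 note: NT is the 2HG producing partner of a matched IDH1 knockdown line; nearly all actives have a fitted effect of over 55% in size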
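HT-1080-NT; 750 cells/well; 5% FBS RPMI; 48 h compound, 37 degrees C; CellTiter-Glo luminescence; curve fitting and curve-class assignment.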
Hits are given with their value; – = inactive; ? = inconclusive; · = no result shown; [ ] = remark or other dose. Unless noted, calls come from the whole dose curve; as a rule, active = well fitted curve in the direction sought with a large enough effect; inconclusive = small, poorly fitted or top-dose-only effect, or another doubt; inactive = no such curve, though single readings can be large; an effect the other way counts as inactive or inconclusive.

SMILES	TDP1 cell CPT	HT1080 IDH1KD tx	IL-1B inflam inh	TDP1 cell noCPT	HT1080NT lethal
Cc1cccn2c(=O)c3cc(C(=O)N(Cc4ccccc4)C(C)C)sc3nc12	16µM	·	·	21µM	·
Cc1ccc(-c2nc3cccnc3s2)cc1NC(=O)C(C)C	–	·	·	–	·
O=C(NCc1ccco1)c1ccc(Cn2c(SCc3ccccc3)nc3cccnc32)cc1	4.1µM	·	·	26µM	·
COc1ccc(S(=O)(=O)N(C)[C@H]2C[C@H]3c4cc(Oc5ccccc5C)ccc4CCN3C(=O)[C@H]2[C@H](C)O)cc1	9.2µM	?	?	6.51µM	–
COc1ccc(CCC(=O)N2CCN(S(=O)(=O)c3ccc(C)cc3)CC2)cc1	–	–	–	–	–
CCn1cc(S(=O)(=O)c2ccc(OC)cc2)c(=O)c2cc(OC)ccc21	–	–	–	–	–
CCOc1ccc(NC(=O)Cc2ccc(S(=O)(=O)N3CCCCC3)cc2)cc1OCC	?	–	–	?	–
O=C(NC(Cc1ccccc1)C(=O)O)c1ccc(S(=O)(=O)N2CCCCC2)cc1 (configuration not stated)	–	–	–	–	–
Cc1ccc(C)c(OCCn2cc(/C=C(/C#N)C(=O)NCC3CCCO3)c3ccccc32)c1 (configuration not stated)	16µM	–	–	?	–
Cc1sc(NC(=O)Cc2ccc3c(c2)OCO3)nc1-c1ccc2c(c1)CCN2C(=O)c1ccccc1F	18µM	?	?	8.2µM	–
Cc1ccc(C)c(NC(=O)Cn2cc(S(=O)(=O)NC(C)C)c(S(=O)(=O)NC(C)C)c2)c1	–	·	·	–	·
CCOC(=O)c1c(C)nc2sc3c(=O)n(-c4ccc(C(C)=O)cc4)cnc3c2c1-c1ccc(OC)cc1	–	–	–	16µM	–
CCC(C)n1ncn(-c2ccc(N3CCN(c4ccc(OCC5COC(Cn6cncn6)(c6ccc(Cl)cc6Cl)O5)cc4)CC3)cc2)c1=O (configuration not stated)	2.59µM	?	–	2.31µM	?
CCOc1ccc(S(=O)(=O)Nc2cnc3ccccc3c2)cc1	18µM	–	–	18µM	?
CC1CCCCC1NC(=O)CSc1nncn1N (configuration not stated)	–	–	–	–	–
CCN1CCN(C(c2cccc(OC)c2)c2c(O)cc(C)n(Cc3ccco3)c2=O)CC1 (configuration not stated)	–	·	·	–	·
O=C(NN1CCCC1)NS(=O)(=O)c1ccc(Cl)cc1	–	·	·	–	·
CCOc1ccc(-c2nc(C#N)c(N3CCN(Cc4ccccc4)CC3)o2)cc1	?	–	–	12µM	–
Cc1ccc(OCCn2c(Br)nc3c2c(=O)n(C)c(=O)n3C)cc1	12µM	–	–	18µM	–
C/C(=N/NC(=O)CNC(=O)c1ccccn1)c1ccccc1	–	–	–	–	–
COCCNc1nc(Nc2ccccc2Cl)c2sccc2n1	?	?	–	23.1µM	?
Cc1ccc(C(=O)OCC(=O)c2c[nH]c3ccccc23)cc1S(=O)(=O)N1CCOCC1	?	–	–	?	–
Cc1ccc(N2C(=O)C(Cl)=C(NCc3ccccc3)C2=O)c(C)c1	–	–	–	–	–
COC(=O)[C@@]12CCCN1[C@H](c1ccc(-c3ccc(OC)cc3)c(OC)c1)[C@@H]1C(=O)N(C)C(=O)[C@@H]12	4.1µM	–	–	4.1µM	–
C=CCN(CC=C)C(=O)CN1C(=O)NC(c2ccccc2)(c2ccccc2)C1=O	?	–	–	?	–
SMILES	TDP1 cell CPT	HT1080 IDH1KD tx	IL-1B inflam inh	TDP1 cell noCPT	HT1080NT lethal
Cn1c(=O)c2c(nc(CN3CCC(C(N)=O)CC3)n2Cc2ccccc2F)n(C)c1=O	–	–	–	–	–
Cc1cc(C(=O)OCC(=O)NC2CC2)c2ccccc2n1	–	–	–	–	–[9.24 µM]
CCN(CC)CCNC(=O)c1[nH]c2ccc(OCc3ccccc3)cc2c1C	?	?	-95	?	?
Cc1c(Cl)cccc1NC(=O)CCNC(=O)N1CC(=O)Nc2ccccc21	–	–	–	–	–
COc1ccccc1C(=O)COC(=O)C(NC(=O)Cc1ccccc1)C(C)C (configuration not stated)	?	–	–	?	–
C=CCC[C@@H](Cc1ccc(F)cc1)C(=O)OCCNC(=O)[C@@H](CC=C)CC(=O)N[C@H](CO)Cc1ccccc1	20.6µM	–	–	?	–
COc1ccc(C2=Nn3c(nnc3-c3ccccc3OC)SC2)cc1OC	0.0052µM	?	–	0.0058µM	0.461µM
Cn1ncc(C#N)c1/N=C/N(Cc1ccccc1)Cc1ccccc1	15µM	–	–	?	–
Cc1ccc2c(c1)cc(C(=O)N[C@@H](Cc1ccccc1)C(=O)O)n2C	–	–	–	–	–
C=CS(=O)(=O)N(Cc1ccccc1Br)[C@H](CO)CC(C)C	23µM	–	?	10µM	–
Cc1ccc(NS(=O)(=O)c2ccc(Br)s2)cc1S(=O)(=O)N1CCOCC1	–	–	–	–	–
c1coc(-c2cc3nc(NCc4ccc5c(c4)OCO5)ccn3n2)c1	?	–	–	–	–
CCCCC(=O)NC(c1ccc([N+](=O)[O-])cc1)c1c(O)ccc2ccccc12 (configuration not stated)	16µM	?	-60	21µM	16µM
O=C(Nc1cc(Cl)ccc1Cl)c1cc(S(=O)(=O)NCCc2ccccc2)ccc1F	?	·	·	16µM	·
CC(C)NC(=S)N1CCN(C/C=C/c2ccccc2)CC1	–	–	–	–	–
CCOc1ccc(Sc2cc(C(=O)NCCc3ccccc3)c3ccccc3n2)cc1	–	·	·	–	·
O=C(NCc1ccccc1)C1CCN(S(=O)(=O)c2ccc(Cl)cc2)CC1	–	–	–	–	–
CCNC(=S)/N=C(/Nc1ccccc1)Nc1nc(C)cc(C)n1	?	–	·	?	–
CCOc1ccc(-n2nc3c(SCCN4CCCC4)nnc(C)c3c2C)cc1	–	?	-97	–	?
COc1cc(OC)cc(-c2nnc(SCc3c(F)cccc3Cl)o2)c1	?	–	-60	23µM	–
CCOc1cc(CNc2ccc(Br)cc2)cc(Br)c1OCC(=O)NC(C)(C)C	21µM	?	–	?	?
CCNC(=S)NNC(=O)c1cc(-c2cccnc2)nc2ccccc12	–	–	–	–	–
COCCNC(=O)CSc1ccc(Cl)cc1	–	–	–	–	–

Screening data as filed in PubChem BioAssay.
